Reference: the supplement of paper PMC10127200
Where a name gives a salt, the structure may show the parent alone.

Assays:
Test in all cases: Euclidean distance of Cell Painting phenotypic profile (signed KS, 77 features) to DMSO centroid (dimensionless distance); 5 or 10 uM (library dependent); higher = stronger phenotypic change vs DMSO (phenoactivity)
Details in all cases: 48 h
786-O = system: 786-O
Method in brief: (§1)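 Harmony extracted 77 features from 20X confocal images (9 fields/well) of stained cells, scoring each as a signed Kolmogorov-Smirnov statistic against same-plate vehicle wells. The cells, five cancer lines and a healthy fibroblast line, had received library compounds for 48 h at 10 or 5 uM depending on library, with 0.1% DMSO final. Phenoactivity is the Euclidean distance from each plate-position-corrected, correlation-weighted, top-dose replicate-averaged profile to the median vehicle profile.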

A549 = system: A549
Method in brief: as §1

DU145 = system: DU145
Method in brief: as §1

FB = system: FB
Method in brief: as §1

HEPG2 = system: HEPG2
Method in brief: as §1

OVCAR4 = system: OVCAR4
Method in brief: as §1

Compound	Euclidean distance (786-O)	Euclidean distance (A549)	Euclidean distance (DU145)	Euclidean distance (FB)	Euclidean distance (HEPG2)	Euclidean distance (OVCAR4)
CCNC(=O)[C@@H]1CCCN1C(=O)[C@H](CCCNC(=N)N)NC(=O)[C@H](CC(C)C)NC(=O)[C@@H](CC(C)C)NC(=O)[C@H](Cc1ccc(O)cc1)NC(=O)[C@H](CO)NC(=O)[C@H](Cc1c[nH]c2ccccc12)NC(=O)[C@H](Cc1c[nH]cn1)NC(=O)[C@@H]1CCC(=O)N1 [Leuprolide Acetate]	0.73	0.754	0.992	0.659	0.515	0.971
CN(C)C(=O)N[C@H]1CC[C@H](CCN2CCN(c3cccc(Cl)c3Cl)CC2)CC1 [Cariprazine HCl]	1.25	1.41	1.47	1.58	1.63	0.982
COC1=C2C[C@@H](C)C[C@H](OC)[C@H](O)[C@@H](C)/C=C(\C)[C@H](OC(N)=O)[C@@H](OC)/C=C\C=C(/C)C(=O)NC(=CC1=O)C2=O [Geldanamycin]	2.87	3.3	3.52	3.35	1.8	2.91
CCC[C@H](NC(=O)/C(C#N)=C/c1cccc(Br)n1)c1ccccc1 [Degrasyn (WP1130)]	5.15	4.08	4.95	2.59	1.66	4.93
CO/N=C(\C(=O)N[C@@H]1C(=O)N2C(C(=O)OC(C)OC(C)=O)=C(COC(N)=O)CS[C@H]12)c1ccco1 (some centres not stated) [Cefuroxime axetil]	0.923	0.763	0.929	1.28	1.28	1.41
Nc1ccc(C(=O)O)c(O)c1 [Sodium 4-Aminosalicylate]	1.34	2.62	1.27	2.47	1.02	1.43
CN1CCC(COc2cnc(-c3cccc(Cn4nc(-c5cccc(C#N)c5)ccc4=O)c3)nc2)CC1	1.74	3.89	2.96	2.46	1.76	1.52
Cc1cc2c(cc1S(N)(=O)=O)S(=O)(=O)CCC2 [Meticrane]	0.951	0.864	2.26	0.946	1.17	0.99
CN(C)CC(=O)Nc1ccc2[nH]c(=O)c3ccccc3c2c1	1.25	1.08	0.921	1.3	1.34	1.07
OC1(c2ccc(Cl)c(C(F)(F)F)c2)CCN(CCCC(c2ccc(F)cc2)c2ccc(F)cc2)CC1 [Penfluridol]	4.2	4.66	5.91	3.4	4.97	4.03
CC#C[C@]1(O)CC[C@H]2[C@@H]3CCC4=CC(=O)CCC4=C3[C@@H](c3ccc(N(C)C)cc3)C[C@@]21C [Mifepristone]	1.22	1.62	1.48	1.13	1.01	1.14
C=C1CC/C=C(/C)CC[C@@H]2[C@@H]1CC2(C)C [Œ≤-Caryophyllene]	1.02	0.652	0.86	0.747	0.457	1.68
NC(=N\CCCCCC/N=C(N)/N=C(\N)Nc1ccc(Cl)cc1)/N=C(\N)Nc1ccc(Cl)cc1 [Chlorhexidine diacetate]	2.69	4.3	3.46	2.04	3.03	3.25
FCOC(C(F)(F)F)C(F)(F)F [Sevoflurane]	1.15	0.865	0.847	0.867	0.827	1.51
C[C@@H](N)c1ccc(C(=O)Nc2ccnc3[nH]ccc23)cc1	1.87	3.06	3.16	3.73	2.26	2.05
CC(C)NCC(O)COc1ccc(CCOCC2CC2)cc1 (configuration not stated) [Betaxolol]	0.891	0.384	0.799	0.967	1.64	1.14
[O-][n+]1cccc(-c2nc3c(Cl)cccc3cc2[C@@H](Nc2ncnc3cccnc23)C(F)(F)F)c1 [Seletalisib (UCB-5857)]	1.2	0.825	1.4	1.69	1.73	2.03
OC[C@H]1O[C@@H](Oc2ccc(O)cc2)[C@H](O)[C@@H](O)[C@@H]1O [Arbutin]	1.12	0.916	2.06	0.914	0.919	1.73
O=C(NC(NC(=S)Nc1ccc(F)c([N+](=O)[O-])c1)C(Cl)(Cl)Cl)C(c1ccccc1)c1ccccc1 (configuration not stated)	1.02	2.27	1.38	1.49	1.56	1.25
O=C(NCc1ccc(Oc2ccccc2)cc1)c1nc(-c2cc(Br)c(O)c(Br)c2)no1	0.904	1.1	0.858	0.788	1.55	1.21
OC(CCN1CCCC1)(c1ccccc1)C1CCCCC1 (configuration not stated) [Procyclidine HCl]	0.828	0.891	0.562	1.87	1.33	0.869
COc1c(O[C@@H]2O[C@H](CO)[C@@H](O)[C@H](O)[C@H]2O)cc2c(c1OC)-c1ccc(SC)c(=O)cc1[C@@H](NC(C)=O)CC2 [Thiocolchicoside]	0.819	0.537	0.944	1.41	0.502	1.21
